Several values for one entry are separate records, joined by “and”; a condition that tells them apart may be missing. Identical values can stand only once. Counter-ions that a name gives are not always drawn.
How the values were obtained:
Assay in all cases: cell viability relative to vehicle control; higher = less cytotoxic
Settings in all cases: 10 µM
K562 = test system: K562
Summary of the method: (§1)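 CRISPR-edited SRSF2 P95 mutant and isogenic wild-type clones of four leukaemia lines were screened against Selleck bioactive, kinase and epigenetic probe libraries, with identity-inconsistent compounds removed. Compounds were acoustically dispensed into 384-well plates at a single 10 µM dose, with 2000 cells in 50 µL medium per well. After 48 h, supernatant was removed and CellTiter-Glo luminescence was read. Viability was expressed as percent of the on-plate DMSO vehicle control, analysed in Genedata Screener.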

MARIMO = test system: MARIMO
Summary of the method: as §1

MOLM14 = test system: MOLM14
Summary of the method: as §1

OCI-AML2 = test system: OCI-AML2
Summary of the method: as §1

Row | Structure (SMILES) | cell viability (K562; SRSF2 genotype: SRSF2 P95H/wt) | cell viability (K562; SRSF2 genotype: SRSF2 wt/wt) [%] | cell viability (MARIMO; SRSF2 genotype: SRSF2 P95H/wt) [%] | cell viability (MARIMO; SRSF2 genotype: SRSF2 wt/wt) [%] | cell viability (MOLM14; SRSF2 genotype: SRSF2 P95H/wt) [%] | cell viability (MOLM14; SRSF2 genotype: SRSF2 wt/wt) [%] | cell viability (OCI-AML2; SRSF2 genotype: P95H/wt) [%] | cell viability (OCI-AML2; SRSF2 genotype: wt/wt) [%]
1 | O=C([O-])c1ccccc1O.[Na+] [Sodium salicylate] | 93.7% and 88.7% | 85.5 | 94.4 | 97 | 97 | 94.1 | 91.2 | 98
2 | C=C1C(=O)O[C@H]2[C@H]1CCC(C)=C1CC[C@@](C)(O)[C@@H]12 [Micheliolide] | 28.9% and 41.7% | 64.4 | 15.9 | 19.8 | 7.9 | 7.02 | 5.22 | 11.1
3 | O=C(Nc1cnn2ccc(N3CCC[C@@H]3c3cc(F)ccc3F)nc12)N1CC[C@H](O)C1 [LOXO-101(sulfate)] | 104% and 105% | 104 | 113 | 118 | 97.6 | 104 | 98.2 | 104
4 | CC[C@@H](C)Nc1cc(C(=O)N[C@H]2C[C@H]3CC[C@@H](C2)N3c2ccc(C(=O)C3CC3)cn2)c(C)cc1C(N)=O | 19.1% and 26.9% | 23 | 32.8 | 28.5 | 2 | 2.43 | 14.2 | 21
5 | CC[C@H](NC(=O)[C@H](C)NC)C(=O)N1C[C@@H](O)C[C@H]1Cc1c(-c2[nH]c3cc(F)ccc3c2C[C@@H]2C[C@H](O)CN2C(=O)[C@H](CC)NC(=O)[C@H](C)NC)[nH]c2cc(F)ccc12 | 97.7% and 102% | 99.4 | 78.6 | 93.4 | 61.6 | 65.4 | 103 | 107
6 | OCCN1C[C@H](O)[C@@H](O)[C@H](O)[C@H]1CO [Miglitol (Glyset)] | 98.3% and 109% | 101 | 106 | 102 | 106 | 106 | 107 | 94.9
7 | CO[C@H]1/C=C/O[C@@]2(C)Oc3c(C)c(O)c4c(O)c(c(/C=N/N5CCN(C6CCCC6)CC5)c(O)c4c3C2=O)NC(=O)/C(C)=C\C=C\[C@H](C)[C@H](O)[C@@H](C)[C@@H](O)[C@@H](C)[C@H](OC(C)=O)[C@@H]1C [Rifapentine] | 87.7% and 92.5% | 87.4 | 78.3 | 109 | 56.2 | 67 | 56.1 | 57.2
8 | C[C@H](NC(=O)/C(C#N)=C/c1cccc(Br)n1)c1ccccc1 | 25.6% and 17.4% | 20.6 | 11.2 | 7.31 | 2.5 | 0.75 | 10.2 | 7.71
9 | Nc1ccn([C@H]2CC[C@@H](CO)O2)c(=O)n1 [Zalcitabine] | 111% and 103% | 111 | 107 | 112 | 105 | 107 | 58.7 | 83
10 | COc1cc2ncnc(Oc3cccc(NC(=O)Nc4cc(C(C)(C)C(F)(F)F)on4)c3)c2cc1OC | 23.5% and 40.4% | 24.8 | 79.4 | 85 | 33.8 | 23.7 | 60.3 | 61.5
11 | C[C@H]1COc2c(N3CCN(C)CC3)c(F)cc3c(=O)c(C(=O)O)cn1c23 [Levofloxacin hydrate] | 93.5% and 91% | 95.8 | 94.3 | 98.4 | 97.2 | 97.9 | 93.3 | 92.1
12 | Cc1cc(N2CCOCC2)cc2[nH]c(-c3c(NCC(O)c4cccc(Cl)c4)cc[nH]c3=O)nc12 (centres undefined) | 46.4% and 36.7% | 52.1 | 33.2 | 31 | 5.77 | 9.63 | 7.45 | 18
13 | CC1CNc2c(cccc2S(=O)(=O)N[C@@H](CCCNC(=N)N)C(=O)N2CC[C@@H](C)C[C@@H]2C(=O)O)C1 (some centres undefined) [Argatroban] | 107% and 105% | 94 | 100 | 108 | 103 | 101 | 91.7 | 107
14 | Cc1noc(NS(=O)(=O)c2ccc(N)cc2)c1C [Sulfisoxazole] | 106% and 97.9% | 107 | 98.5 | 104 | 97.6 | 103 | 98.5 | 104
15 | Cc1nnc(SCC2=C(C(=O)O)N3C(=O)[C@@H](NC(=O)Cn4cc(Cl)c(=O)c(Cl)c4)[C@H]3SC2)s1 [Cefazedone] | 102% and 107% | 108 | 106 | 111 | 106 | 106 | 121 | 102
16 | [I-].[K+] [Potassium iodide] | 100% and 96% | 100 | 107 | 105 | 106 | 100 | 102 | 112
17 | Cc1nc(N(C)C(=O)Cc2ccc(-c3ccccn3)cc2)sc1S(N)(=O)=O [Pritelivir (BAY 57-1293)] | 99.6% and 99.5% | 92.1 | 103 | 112 | 108 | 103 | 98.5 | 95.7
18 | O=C(Nc1cc(Cl)cc2c1[nH]c1cnccc12)c1cccnc1 | 89% and 95.7% | 88.8 | 111 | 116 | 85.2 | 101 | 86.8 | 85.9
19 | CS(=O)(=O)c1cccc(CNc2nc(Nc3ccc4c(c3)CCC(=O)N4)ncc2C(F)(F)F)c1 | 77% and 90.4% | 98.3 | 49.7 | 48.8 | 8.16 | 5.1 | 9.56 | 16.9

Row | Structure (SMILES) | cell viability (K562; SRSF2 genotype: SRSF2 P95H/wt) | cell viability (K562; SRSF2 genotype: SRSF2 wt/wt) [%] | cell viability (MARIMO; SRSF2 genotype: SRSF2 P95H/wt) [%] | cell viability (MARIMO; SRSF2 genotype: SRSF2 wt/wt) [%] | cell viability (MOLM14; SRSF2 genotype: SRSF2 P95H/wt) [%] | cell viability (MOLM14; SRSF2 genotype: SRSF2 wt/wt) [%] | cell viability (OCI-AML2; SRSF2 genotype: P95H/wt) [%] | cell viability (OCI-AML2; SRSF2 genotype: wt/wt) [%]
20 | CCN[C@H]1CN(CCCOC)S(=O)(=O)c2sc(S(N)(=O)=O)cc21 [Brinzolamide] | 87.4% and 79.5% | 85.7 | 83.7 | 88.2 | 83.2 | 86.5 | 84.2 | 90.2
21 | CCN(CC)CCNC(=O)c1c(C)[nH]c(/C=C2\C(=O)Nc3ccc(-c4csc(-c5ccccc5)n4)cc32)c1C [Amcasertib (BBI503)] | 0.84% and 1.26% | 0.76 | 66.4 | 43.4 | 4.21 | 8.87 | 4.03 | 26
22 | NCCCCCNCC12CC3CC(CC(C3)C1)C2 [IEM 1754 dihydrobroMide] | 102% and 104% | 95 | 104 | 105 | 103 | 102 | 91.4 | 100
23 | O=C(/C=C/N1C[C@H]2C[C@@H]1CN2c1ccccn1)c1ccccc1O | 93.1% and 98% | 97.1 | 95.5 | 96.5 | 102 | 99.2 | 104 | 105
24 | Cc1cnc(-c2ccccc2C(C)C)nc1NCc1ccc(-n2ccnn2)cc1 | 76.7% and 83.9% | 74.5 | 91.1 | 89.7 | 94 | 88.5 | 93.2 | 90.2
25 | COc1ccc(-c2cc(=O)c3c(O)c(OC)c(O)c(OC)c3o2)cc1 [Lysionotin] | 104% and 98% | 98.9 | 97.9 | 114 | 64 | 76.8 | 74.8 | 83
26 | O=C(O)Cc1ccccc1Nc1c(Cl)cccc1Cl [Diclofenac Potassium] | 94.4% and 99.1% | 97.2 | 106 | 105 | 93.5 | 100 | 95.3 | 105
27 | COc1ccc(CCNCc2ccc(OCc3ccc(Cl)nc3)c(OC)c2)cc1OC | 85.6% and 95.4% | 89.8 | 87.4 | 95.2 | 91.9 | 99.9 | 91.4 | 83.5
28 | CC(C)C(=O)OCC(=O)[C@@]12O[C@H](C3CCCCC3)O[C@@H]1C[C@H]1[C@@H]3CCC4=CC(=O)C=C[C@]4(C)[C@H]3[C@@H](O)C[C@@]12C [Ciclesonide] | 57% and 55.7% | 62.1 | 63.6 | 68.9 | 41.4 | 41.6 | 25.5 | 59.6
29 | COc1cc2c(cc1OC)CN(CCc1ccc(NC(=O)c3cc(OC)c(OC)cc3NC(=O)c3cnc4ccccc4c3)cc1)CC2 [Tariquidar] | 94.6% and 105% | 96.9 | 95.3 | 105 | 93.5 | 95.7 | 96.4 | 100
30 | CCCCNc1cc(C(=O)O)cc(S(N)(=O)=O)c1Oc1ccccc1 [Bumetanide] | 105% and 102% | 102 | 96.5 | 108 | 105 | 101 | 99.9 | 110
31 | CCN(CC)CCCC[C@H](NC(=O)[C@H](CC(C)C)NC(=O)[C@H](C)NC(=O)[C@H](Cc1ccccc1)NC(=O)c1ccc(C(C)(C)C)cc1)C(=O)N[C@@H](CO)C(=O)OC | 88.1% and 85% | 84.6 | 86.1 | 99 | 83.2 | 92 | 90.4 | 113
32 | COC1C(O)CC(=O)OC(C)CC=CC=CC(OC2CCC(N(C)C)C(C)O2)C(C)CC(CC=O)C1OC1OC(C)C(OC2CC(C)(O)C(O)C(C)O2)C(N(C)C)C1O (centres undefined) [spiramycin] | 93.7% and 96.3% | 108 | 99.4 | 102 | 98 | 103 | 110 | 96.7
33 | O=C1NC(=O)/C(=C/c2ccc3c(c2)OC(F)(F)O3)S1 | 103% and 97.1% | 98.1 | 101 | 99.8 | 96.9 | 101 | 95.3 | 103
34 | CN1CCN(c2c(F)cc3c(=O)c(C(=O)O)cn4c3c2OCN4C)CC1 [Marbofloxacin] | 100% and 108% | 105 | 102 | 109 | 103 | 100 | 104 | 110
35 | Cc1cc(NC(=O)c2cccc(NC(=O)/C=C/CN(C)C)c2)ccc1Nc1nccc(-c2cccnc2)n1 | 59.8% and 60.8% | 65.5 | 53.1 | 50.7 | 6.36 | 6.17 | 17.2 | 26.6
36 | CC(C)C[C@@H](C=O)NC(=O)[C@H](CC(C)C)NC(=O)[C@H](CC(C)C)NC(=O)OCc1ccccc1 | 1.82% and 1.99% | 1.37 | 0.54 | 1.13 | 0.49 | 0.53 | 0.36 | 0.41
37 | COc1cccc(-c2cc(=O)c3ccccc3o2)c1N | 95.9% and 95.1% | 95.6 | 69.9 | 61.9 | 99.5 | 109 | 73.1 | 58
38 | CC=Cc1cc(OC)c2c(c1)C(C)C(c1ccc(O)c(OC)c1)O2 (centres undefined) [Dehydrodiisoeugenol] | 90.2% and 91.2% | 90.4 | 89.4 | 95.5 | 83.3 | 97.8 | 75.8 | 78.8

Reference: the supplement of paper PMC10981050
